TTR transcr act: increases transthyretin transcription; AID 1117267; activation, % at 16.7 µM; 92,000 tested, 1.3% active; SH-SY5Y TTR promoter Gaussia luciferase, luminescence; 100% = recombinant luciferase protein wells;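 active = activation above the mean of all tested compounds plus 3 SD, cut at about 9.5% in these data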;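 note: cells exposed to compounds for one day before reading; 0% = median of all test compound wells on the plate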
TTR inh HuH7: HuH7 TTR transcription inhibition, counter-screen; 1,100 tested, 4% active; inhibition, % at 16.7 µM; AID 1117279; HuH7 TTR promoter-Gaussia luciferase reporter, luminescence; shares compounds with TTR transcr act;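 active = average inhibition above the solvent-only control wells' mean plus 3 SD, cut at about 15% in these data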;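 note: 0% = cells with DMSO only and 100% = cells with inhibitor control FD; inhibitors lower well luminescence so higher value means more inhibition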
TTR act confirm: human TTR transcription activation, confirmation | shares compounds with TTR transcr act | SHSY5Y TTR promoter Gaussia luciferase, luminescence; 100% = purified Lucia enzyme wells, no cells | activation, % at 16.7 µM | 1,100 tested, under 10 active;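 active = mean activation above a set limit taken from the earlier primary screen, cut at about 11% in these data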;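 note: 0% = DMSO-treated cells and 100% = recombinant Lucia luciferase without cells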
* marks the source's active call; other numbers are inactive results. Only a selection was taken, and hits are over-represented in it overall.

SMILES	TTR transcr act	others
CCCCn1nnnc1C1(C)CCC(=O)N1Cc1ccc(C)cc1 (configuration not stated)	1.6
NC(=O)[C@@H]1CCCN1C(=O)c1cc(COc2ccc3c(c2)CCCC3)on1	10.5*	TTR inh HuH7=-7.9;TTR act confirm=-0.5
Cn1cccc1/C=N/NC(=O)C(O)c1ccccc1 (configuration not stated)	24.7*	TTR inh HuH7=-13.2;TTR act confirm=1.9
Cc1ccc(S(=O)(=O)N/N=C/c2cccc(OC3CSC3)c2)cc1	-0.5
Cn1c2ccccc2c(=O)c2c(=O)n(Cc3cccc4ccccc34)cnc21	1.9
O=C(NC1CCCc2ccccc21)C(Cc1ccccc1)NS(=O)(=O)c1cccs1 (configuration not stated)	0.1
Clc1ccc(-c2nc(-c3ccncc3)no2)c(Cl)c1	2.6
CC(C)(C)OC(=O)N1CCC(N[C@@H](Cc2ccccc2)C(=O)NCC(c2ccccc2)c2ccccc2)(C(=O)NC2CCCCC2)CC1	2.4
CC1CCCN(c2cccc3c2S(=O)(=O)N([C@H](C)c2ccccc2)C[C@@H](COCc2ccccc2)O3)C1 (some centres not stated)	-3.0
O=C(COC(=O)c1ccc(O)cc1O)Nc1ccc2ccccc2c1	21.2*	TTR inh HuH7=-22.5;TTR act confirm=0.8
CC(OC(=O)CN1C(=O)c2ccccc2C1=O)C(=O)NC1CCCCC1 (configuration not stated)	13.6*	TTR inh HuH7=-12.4;TTR act confirm=-0.2
CC1(C)CC(=O)C(C(O)c2ccccc2)C(C)(C)N1 (configuration not stated)	0.0
COc1ccc(Cl)cc1S(=O)(=O)NC(C)c1cnn(-c2ccccn2)c1C (configuration not stated)	0.7
O=C1/C(=C/c2ccncc2)N=C2CCCCCN12	47.2*	TTR inh HuH7=-11.9;TTR act confirm=-0.1
CCOC(=O)[C@@]12CCC3=C1N(CCC3)C(=O)[C@H](CC(=O)NCc1cccc(C(F)(F)F)c1)C2	0.2
COc1ccc(C(=O)NCc2nnc(SCC(=O)Nc3ccc4c(c3)OCO4)o2)cc1	3.1
COc1ccc(/C=C/C(=O)OCC(=O)c2c(N)n(C)c(=O)n(C)c2=O)c(OC)c1	9.8*	TTR inh HuH7=0.3;TTR act confirm=0.4
Cc1ccc(CCNC(=O)C2CCC(CNc3c(N4CCC(C)CC4)c(=O)c3=O)CC2)cc1 (configuration not stated)	22.6*	TTR inh HuH7=2.9;TTR act confirm=-0.4
COc1cccc(NC(=O)CN(C)C(=O)c2cc(S(=O)(=O)Nc3ccccc3OC)ccc2C)c1	4.4
Cn1c(CC(=O)Nc2ccccc2Cl)nnc1SCC(=O)NC1=NCCS1	2.9
Cn1c(=O)c2cccnc2c(=O)n1C	-1.7
CN1C2=N[C@@H](c3ccc4ccccc4c3)CC(=O)N2/C(=C\c2ccccc2)[C@H]1c1ccccc1	-1.4
COc1ncccc1-c1cc2nc(NCCNC(C)=O)n(C)c(=O)c2s1	-0.3
CCO[C@@H]1OC(C(=O)O)=C[C@H](c2ccc(C(F)(F)F)cc2)[C@H]1CCCO	-1.0
O=C(OC12CCCN(C1)/C(=C/c1cccnc1)C2)c1ccc(F)cc1 (configuration not stated)	-1.9
SMILES	TTR transcr act	others
CN1CCN(C(=S)NCCc2ccccc2)CC1	10.8*	TTR inh HuH7=-13.6;TTR act confirm=-0.6
O=C(Nc1cccc(F)c1)O[C@@H]1CC[C@@]23CCCN2C(=O)CCC[C@H]3C1	0.5
COc1ccc(-c2coc3c(C(=O)NCC4CCOCC4)cccc23)c(C)c1	-4.0
CN(C)CCCNC(=O)c1cc2sc3ccccc3c2s1	1.5
CC(=O)c1ccc(NC(=O)NNS(=O)(=O)c2ccc(F)cc2)cc1	-1.5
Fc1ccc(Cn2cc(C(=S)N3CCOCC3)c3ccccc32)cc1	-1.6
COc1ccc(/C(N)=N/OC(=O)COc2ccccc2Cl)cc1	0.4
COc1ccc(-c2csc(NC(=O)c3ccc(S(=O)(=O)N4CCc5ccccc5C4)cc3)n2)c(OC)c1	-2.4
O=S(=O)(NCCc1csc(-c2cccnc2)n1)c1cccc(F)c1	2.4
COc1cccc(OC)c1C(=O)OCC(=O)Nc1ccc(OC(F)(F)F)cc1	0.3
Fc1ccc(Nc2ccnc(Nc3ccc(F)cc3)n2)cc1	-1.6
O=C(CCn1ccc([N+](=O)[O-])n1)NC1CCCCCC1	1.5
O=S(OCCN1CCOCC1)C(c1ccccc1)c1ccccc1 (configuration not stated)	-0.1
COc1ccc2oc(=O)c(C(=O)NCc3ccco3)cc2c1	0.5
OCCO	1.8
CC(C)CC(CCOCCO)NC(=O)OCc1ccccc1[N+](=O)[O-] (configuration not stated)	0.5
CC(C)c1ccc(NC2CCCN(C(=O)c3cccs3)C2)cc1 (configuration not stated)	11.3*	TTR inh HuH7=-4.7;TTR act confirm=-1.1
O=C(NCc1ccccc1)OC1CCC12CCC(c1ccccc1)CC2 (configuration not stated)	1.3
COc1ccccc1-c1cccc(-c2nc(C(=O)Nc3nccs3)cc3c2[C@H](CCO)N(C(C)=O)C3)c1	-1.0
Cc1ccc(N/C=C2\CCCCC2=O)nc1	9.9*	TTR inh HuH7=-8.5;TTR act confirm=-0.3
COc1ccccc1CNC(=O)N1CCN(S(=O)(=O)c2ccccc2)CC1	-1.0
CCOC(=O)C1(C)CCN1C(=O)c1ccc(SC(F)(F)F)cc1 (configuration not stated)	2.4
COc1cccc(/C=N/NC(=O)c2cc(C34CC5CC(CC(C5)C3)C4)[nH]n2)c1	16.8*	TTR inh HuH7=-11.6;TTR act confirm=0.3
Nc1nnc(CCS(=O)(=O)c2cc(Cl)ccc2Cl)s1	23.5*	TTR inh HuH7=-8.4;TTR act confirm=-0.6
CCc1ccc(-n2ncc(Cl)c(Oc3ccc(OC)cc3)c2=O)cc1	-2.2
SMILES	TTR transcr act	others
O=C(COC(=O)C1CCCCC1)Nc1ccccc1OC(F)F	0.6
O=C(CCc1ccc(O)cc1)c1c(O)cc(O)cc1O	-3.3
COc1cccc2cc(C(C)N(CCCN3CCOCC3)C(=S)Nc3cccc(C)c3)oc12 (configuration not stated)	-0.7
CCCSc1cc(=O)n(-c2ccccc2)nc1C(=O)O	0.3
Cc1ccc(Nc2c3c(nc4ncnn24)CCC3)cc1	19.6*	TTR inh HuH7=23.6*;TTR act confirm=-0.8
COc1cc(C(=O)NNC(=S)NC(=O)c2ccc(F)cc2)cc(OC)c1OC	2.0
O=C1[C@H]2[C@@H](C3CC3)N3C(=O)CN(Cc4ccccn4)C(=O)[C@@]3(Cc3ccccc3)[C@H]2C(=O)N1c1ccccc1	1.0
COc1cccc(NC(=O)Cc2cccs2)c1	-2.0
COC(=O)[C@@]12CCCCC=C1N(CCc1ccc(Cl)cc1)C(=O)[C@H]2CC(=O)NCC12CC3CC(CC(C3)C1)C2	-1.2
CC(=O)c1sc(-c2ccc(F)cc2F)nc1C	-2.4
CCOc1ccccc1NC(=O)CNC(=O)Cc1ccccc1	-0.5
CCOC(=O)[C@]12CCCCC/C=C\1N(CCc1ccc(Cl)cc1)C(=O)[C@H]2CC(=O)NCCC(C)C	-2.1
COCCNC(=O)C1Cc2c(-c3ccc(NC(C)=O)cc3)ccnc2O1 (configuration not stated)	-1.0
COc1ccc(NC(=O)CCN2C(=O)NC3(CCCC3)C2=O)cc1Cl	2.1
COc1ccc(CN(C(=O)/C=C/c2ccco2)C2CCS(=O)(=O)C2)cc1OC (configuration not stated)	-0.2
Cn1c(NC(=O)C2CC2)cc(=O)n(C)c1=O	9.9*	TTR inh HuH7=-7.2;TTR act confirm=-0.2
COCCNC(=O)C1(C)CCN(C(=O)C2(c3ccc(Cl)cc3)CCCC2)C1 (configuration not stated)	0.0

Screens from PubChem BioAssay.
